Common to all, as to assay: PBM; 200 nM protein, PBS
Settings in all cases: dsDNA, one strand shown

In experiment [1] the target is HESX1 (Homo sapiens, UniProt Q9UBX0 95-180, R165K).
Experiment [2] has as its target HOXB9 (Homo sapiens, UniProt P17482 171-250, T197M).
In experiment [3] the target is HOXA7 (Homo sapiens, UniProt P31268 116-202).
In experiment [4] the target is ALX4 (Homo sapiens, UniProt Q9H161 200-286).
Experiment [5] addresses PRRX1 (Homo sapiens, UniProt P54821 80-166, F113S).
Experiment [6] addresses HOXB6 (Homo sapiens, UniProt P17509 132-218, K202E).
Experiment [7] deals with ALX4 (Homo sapiens, UniProt Q9H161 200-286, Q225E).
Sequence of ALX4 (Homo sapiens, UniProt Q9H161 200-286, Q225E) (Q9H161 200-286 Q225E): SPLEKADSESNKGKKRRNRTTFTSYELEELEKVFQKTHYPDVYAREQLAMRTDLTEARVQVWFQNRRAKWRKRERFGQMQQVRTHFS
Experiment [8] has as its target HESX1 (Homo sapiens, UniProt Q9UBX0 95-180).
The target of experiment [9] is HOXA4 (Homo sapiens, UniProt Q00056 201-287, R217L).
Sequence of HOXA4 (Homo sapiens, UniProt Q00056 201-287, R217L) (Q00056 201-287 R217L): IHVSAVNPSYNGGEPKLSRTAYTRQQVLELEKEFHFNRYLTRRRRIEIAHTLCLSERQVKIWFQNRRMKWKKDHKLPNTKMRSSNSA
The target in experiment [10] is MSX2 (Homo sapiens, UniProt P35548 130-214, R199I).
Sequence of MSX2 (Homo sapiens, UniProt P35548 130-214, R199I) (P35548 130-214 R199I): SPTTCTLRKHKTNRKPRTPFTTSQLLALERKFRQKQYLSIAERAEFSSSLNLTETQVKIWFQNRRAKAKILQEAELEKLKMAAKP
Experiment [11] deals with ALX1 (Homo sapiens, UniProt Q15699 118-204, L144V).
Sequence of ALX1 (Homo sapiens, UniProt Q15699 118-204, L144V) (Q15699 118-204 L144V): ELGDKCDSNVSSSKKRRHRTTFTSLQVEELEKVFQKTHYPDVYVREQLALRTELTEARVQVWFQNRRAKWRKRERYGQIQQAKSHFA
Experiment [12] addresses ALX3 (Homo sapiens, UniProt O95076 139-225, N203Q).
In experiment [13] the target is ALX1 (Homo sapiens, UniProt Q15699 118-204, L144R).
Sequence of ALX1 (Homo sapiens, UniProt Q15699 118-204, L144R) (Q15699 118-204 L144R): as the sequence (Q15699 118-204 L144V) above, with V27R counted along it
The target of experiment [14] is MSX2 (Homo sapiens, UniProt P35548 130-214).
Sequence of MSX2 (Homo sapiens, UniProt P35548 130-214) (P35548 130-214): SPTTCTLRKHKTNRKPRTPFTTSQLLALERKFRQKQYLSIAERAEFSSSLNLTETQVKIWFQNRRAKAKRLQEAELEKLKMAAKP
The target in experiment [15] is ALX3 (Homo sapiens, UniProt O95076 139-225).
Sequence of ALX3 (Homo sapiens, UniProt O95076 139-225) (O95076 139-225): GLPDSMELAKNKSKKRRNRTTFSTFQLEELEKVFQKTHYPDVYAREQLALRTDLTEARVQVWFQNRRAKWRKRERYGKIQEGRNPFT
In experiment [16] the target is T1, PAX4 (Homo sapiens, UniProt O43316 9-242, F177Y).
T1 sequence: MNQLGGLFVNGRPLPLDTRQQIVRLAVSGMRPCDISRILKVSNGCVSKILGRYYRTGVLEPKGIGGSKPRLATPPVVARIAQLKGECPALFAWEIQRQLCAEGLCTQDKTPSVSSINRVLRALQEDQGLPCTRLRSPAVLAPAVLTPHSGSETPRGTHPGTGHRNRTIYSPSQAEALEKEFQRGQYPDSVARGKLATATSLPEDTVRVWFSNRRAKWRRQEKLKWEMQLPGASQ

In experiment [17] the target is PROP1 (Homo sapiens, UniProt O75360 56-141).
Sequence of PROP1 (Homo sapiens, UniProt O75360 56-141) (O75360 56-141): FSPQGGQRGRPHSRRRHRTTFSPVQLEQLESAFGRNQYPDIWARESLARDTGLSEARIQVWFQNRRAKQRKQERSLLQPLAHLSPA
For experiment [18], the target named is HESX1 (Homo sapiens, UniProt Q9UBX0 95-180, R109Q).
Sequence of HESX1 (Homo sapiens, UniProt Q9UBX0 95-180, R109Q) (Q9UBX0 95-180 R109Q): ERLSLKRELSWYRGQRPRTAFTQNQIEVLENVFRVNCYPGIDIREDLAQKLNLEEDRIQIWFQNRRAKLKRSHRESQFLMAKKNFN
Experiment [19] addresses PROP1 (Homo sapiens, UniProt O75360 56-141, R99H).
For experiment [20], the target named is ALX3 (Homo sapiens, UniProt O95076 139-225, L168Q).
Sequence of ALX3 (Homo sapiens, UniProt O95076 139-225, L168Q) (O95076 139-225 L168Q): as the sequence (O95076 139-225) above, with L30Q counted along it
For experiment [21], the target named is HESX1 (Homo sapiens, UniProt Q9UBX0 95-180, P111T).
Sequence of HESX1 (Homo sapiens, UniProt Q9UBX0 95-180, P111T) (Q9UBX0 95-180 P111T): as the sequence (Q9UBX0 95-180 R109Q) above, with Q15R, P17T counted along it
For experiment [22], the target named is HOXC9 (Homo sapiens, UniProt P31274 178-260, R222W).
Sequence of HOXC9 (P31274 178-260 R222W): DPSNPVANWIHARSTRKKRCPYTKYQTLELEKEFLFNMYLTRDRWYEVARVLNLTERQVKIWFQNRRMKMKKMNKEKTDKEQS
Experiment [23] addresses ALX3 (Homo sapiens, UniProt O95076 139-225, L168V).
Experiment [24] addresses PROP1 (Homo sapiens, UniProt O75360 56-141, F88S).
Experiment [25] addresses MSX2 (Homo sapiens, UniProt P35548 130-214, F161Y).
The target in experiment [26] is HESX1 (Homo sapiens, UniProt Q9UBX0 95-180, F115L).
Sequence of HESX1 (Homo sapiens, UniProt Q9UBX0 95-180, F115L) (Q9UBX0 95-180 F115L): as the sequence (Q9UBX0 95-180 R109Q) above, with Q15R, F21L counted along it
The target of experiment [27] is VAX1 (Homo sapiens, UniProt Q5SQQ9 86-172, T142I).
Sequence of VAX1 (Q5SQQ9 86-172 T142I): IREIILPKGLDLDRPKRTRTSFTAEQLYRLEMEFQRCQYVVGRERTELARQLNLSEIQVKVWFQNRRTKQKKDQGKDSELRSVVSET
Experiment [28] concerns the target T2, PAX4 (Homo sapiens, UniProt O43316 9-242, R227W).
T2 sequence: T1 sequence with Y169F, R219W

Experiment [29] addresses HOXA7 (Homo sapiens, UniProt P31268 116-202, W177C).
For experiment [30], the target named is ALX1 (Homo sapiens, UniProt Q15699 118-204).
Sequence of ALX1 (Homo sapiens, UniProt Q15699 118-204) (Q15699 118-204): as the sequence (Q15699 118-204 L144V) above, with V27L counted along it
Experiment [31] concerns the target HOXA4 (Homo sapiens, UniProt Q00056 201-287, W262F).
Experiment [32] concerns the target ALX3 (Homo sapiens, UniProt O95076 139-225, N203S).
The target of experiment [33] is PRRX1 (Homo sapiens, UniProt P54821 80-166).
Sequence of PRRX1 (Homo sapiens, UniProt P54821 80-166) (P54821 80-166): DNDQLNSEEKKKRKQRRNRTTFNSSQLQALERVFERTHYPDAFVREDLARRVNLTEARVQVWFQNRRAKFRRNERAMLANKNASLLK
Experiment [34] addresses HOXB6 (Homo sapiens, UniProt P17509 132-218).
In experiment [35] the target is T3, VENTX (Homo sapiens, UniProt O95231 78-163, R121Q).
T3 sequence: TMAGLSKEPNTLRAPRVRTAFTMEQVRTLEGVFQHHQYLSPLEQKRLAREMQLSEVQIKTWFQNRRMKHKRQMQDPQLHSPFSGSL

The target of experiment [36] is T4, VENTX (Homo sapiens, UniProt O95231 78-163).
T4 sequence: T3 sequence with Q44R

Experiment [37] deals with T5, VENTX (Homo sapiens, UniProt O95231 78-163, Y115F).
T5 sequence: T3 sequence with Y38F, Q44R

For experiment [38], the target named is CRX (Homo sapiens, UniProt O43186 26-111).
Sequence of CRX (Homo sapiens, UniProt O43186 26-111) (O43186 26-111): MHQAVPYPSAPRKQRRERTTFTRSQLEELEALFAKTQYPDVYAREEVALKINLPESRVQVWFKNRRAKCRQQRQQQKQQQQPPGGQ
Experiment [39] has as its target CRX (Homo sapiens, UniProt O43186 26-111, E42D).
In experiment [40] the target is CRX (Homo sapiens, UniProt O43186 26-111, R41L).
Sequence of CRX (Homo sapiens, UniProt O43186 26-111, R41L) (O43186 26-111 R41L): as the sequence (O43186 26-111) above, with R16L counted along it

Residue numbers refer to the chain shown, from its start.

Sequence of HESX1 (Homo sapiens, UniProt Q9UBX0 95-180) (Q9UBX0 95-180): as the sequence (Q9UBX0 95-180 R109Q) above, with Q15R counted along it
Sequence of HESX1 (Homo sapiens, UniProt Q9UBX0 95-180, R165K) (Q9UBX0 95-180 R165K): as the sequence (Q9UBX0 95-180 R109Q) above, with Q15R, R71K counted along it
Sequence of HOXA7 (Homo sapiens, UniProt P31268 116-202) (P31268 116-202): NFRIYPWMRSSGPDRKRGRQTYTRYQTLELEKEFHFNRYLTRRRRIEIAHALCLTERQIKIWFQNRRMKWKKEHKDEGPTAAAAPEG
Sequence of ALX4 (Homo sapiens, UniProt Q9H161 200-286) (Q9H161 200-286): as the sequence (Q9H161 200-286 Q225E) above, with E26Q counted along it
Sequence of HOXB9 (P17482 171-250 T197M): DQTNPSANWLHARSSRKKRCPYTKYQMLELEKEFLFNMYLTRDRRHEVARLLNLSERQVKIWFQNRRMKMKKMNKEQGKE
Sequence of ALX3 (Homo sapiens, UniProt O95076 139-225, L168V) (O95076 139-225 L168V): as the sequence (O95076 139-225) above, with L30V counted along it
Sequence of HOXA4 (Homo sapiens, UniProt Q00056 201-287, W262F) (Q00056 201-287 W262F): as the sequence (Q00056 201-287 R217L) above, with L17R, W62F counted along it
Sequence of ALX3 (Homo sapiens, UniProt O95076 139-225, N203S) (O95076 139-225 N203S): as the sequence (O95076 139-225) above, with N65S counted along it
Sequence of CRX (Homo sapiens, UniProt O43186 26-111, E42D) (O43186 26-111 E42D): as the sequence (O43186 26-111) above, with E17D counted along it
Sequence of PRRX1 (Homo sapiens, UniProt P54821 80-166, F113S) (P54821 80-166 F113S): as the sequence (P54821 80-166) above, with F34S counted along it
Sequence of HOXB6 (Homo sapiens, UniProt P17509 132-218) (P17509 132-218): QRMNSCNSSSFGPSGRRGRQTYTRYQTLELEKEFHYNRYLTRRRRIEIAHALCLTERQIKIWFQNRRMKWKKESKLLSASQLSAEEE
Sequence of MSX2 (Homo sapiens, UniProt P35548 130-214, F161Y) (P35548 130-214 F161Y): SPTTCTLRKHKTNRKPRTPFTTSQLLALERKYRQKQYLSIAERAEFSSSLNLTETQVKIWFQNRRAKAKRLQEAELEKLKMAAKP
Sequence of HOXB6 (Homo sapiens, UniProt P17509 132-218, K202E) (P17509 132-218 K202E): as the sequence (P17509 132-218) above, with K71E counted along it
Sequence of ALX3 (Homo sapiens, UniProt O95076 139-225, N203Q) (O95076 139-225 N203Q): as the sequence (O95076 139-225) above, with N65Q counted along it
Sequence of HOXA7 (Homo sapiens, UniProt P31268 116-202, W177C) (P31268 116-202 W177C): as the sequence (P31268 116-202) above, with W62C counted along it
Sequence of PROP1 (Homo sapiens, UniProt O75360 56-141, F88S) (O75360 56-141 F88S): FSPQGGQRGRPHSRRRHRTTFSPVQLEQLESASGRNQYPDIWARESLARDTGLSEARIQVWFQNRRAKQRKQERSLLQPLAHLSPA
Sequence of PROP1 (Homo sapiens, UniProt O75360 56-141, R99H) (O75360 56-141 R99H): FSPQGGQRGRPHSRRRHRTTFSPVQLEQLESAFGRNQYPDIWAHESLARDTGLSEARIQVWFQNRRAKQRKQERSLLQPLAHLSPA

In the case of AATTATTA, the binding signal in [1] is 11.5 upbm affinity estimate (log intensity, higher = more binding, comparable within an allelic series); in [2] it was 10.1 upbm affinity estimate (log intensity, higher = more binding, comparable within an allelic series); in experiment [3], 11.3 upbm affinity estimate (log intensity, higher = more binding, comparable within an allelic series); in [4], 13.5 upbm affinity estimate (log intensity, higher = more binding, comparable within an allelic series); in experiment [5], 11.3 upbm affinity estimate (log intensity, higher = more binding, comparable within an allelic series); in experiment [6], 10.1 upbm affinity estimate (log intensity, higher = more binding, comparable within an allelic series). Besides, the binding signal in experiment [7] is 12.8 upbm affinity estimate (log intensity, higher = more binding, comparable within an allelic series); in [8] it was 11.7 upbm affinity estimate (log intensity, higher = more binding, comparable within an allelic series); in [9], 12 upbm affinity estimate (log intensity, higher = more binding, comparable within an allelic series); in [10], 12.3 upbm affinity estimate (log intensity, higher = more binding, comparable within an allelic series); in experiment [11], 11.4 upbm affinity estimate (log intensity, higher = more binding, comparable within an allelic series); in experiment [12], 8.58 upbm affinity estimate (log intensity, higher = more binding, comparable within an allelic series). In addition, the binding signal in experiment [13] is 11.2 upbm affinity estimate (log intensity, higher = more binding, comparable within an allelic series); in [14], 13.4 upbm affinity estimate (log intensity, higher = more binding, comparable within an allelic series); in experiment [15] it was 12.3 upbm affinity estimate (log intensity, higher = more binding, comparable within an allelic series); in experiment [16], 10.9 upbm affinity estimate (log intensity, higher = more binding, comparable within an allelic series); in experiment [17], 11 upbm affinity estimate (log intensity, higher = more binding, comparable within an allelic series); in experiment [18], 8.87 upbm affinity estimate (log intensity, higher = more binding, comparable within an allelic series). Besides, the binding signal was 10.8 upbm affinity estimate (log intensity, higher = more binding, comparable within an allelic series) in experiment [19]; 10.4 upbm affinity estimate (log intensity, higher = more binding, comparable within an allelic series) in experiment [20]; 10.3 upbm affinity estimate (log intensity, higher = more binding, comparable within an allelic series) in experiment [21]; 11.1 upbm affinity estimate (log intensity, higher = more binding, comparable within an allelic series) in experiment [22]; 9.98 upbm affinity estimate (log intensity, higher = more binding, comparable within an allelic series) in [23]; 7.79 upbm affinity estimate (log intensity, higher = more binding, comparable within an allelic series) in experiment [24]. The binding signal was 13.1 upbm affinity estimate (log intensity, higher = more binding, comparable within an allelic series) in experiment [25]; 8 upbm affinity estimate (log intensity, higher = more binding, comparable within an allelic series) in experiment [26]; 12.3 upbm affinity estimate (log intensity, higher = more binding, comparable within an allelic series) in experiment [27]; 11 upbm affinity estimate (log intensity, higher = more binding, comparable within an allelic series) in [28]; 8.91 upbm affinity estimate (log intensity, higher = more binding, comparable within an allelic series) in experiment [29]; 12 upbm affinity estimate (log intensity, higher = more binding, comparable within an allelic series) in experiment [30]. For the same sequence, the binding signal was 11.5 upbm affinity estimate (log intensity, higher = more binding, comparable within an allelic series) in experiment [31]; 8.68 upbm affinity estimate (log intensity, higher = more binding, comparable within an allelic series) in experiment [32]; 13.4 upbm affinity estimate (log intensity, higher = more binding, comparable within an allelic series) in experiment [33]; 11.8 upbm affinity estimate (log intensity, higher = more binding, comparable within an allelic series) in [34].

Turning to GCCAGCGA, the binding signal in experiment [1] was 6.34 upbm affinity estimate (log intensity, higher = more binding, comparable within an allelic series); in experiment [35], 8.16 upbm affinity estimate (log intensity, higher = more binding, comparable within an allelic series); in [36], 8.16 upbm affinity estimate (log intensity, higher = more binding, comparable within an allelic series); in [37], 8.18 upbm affinity estimate (log intensity, higher = more binding, comparable within an allelic series); in experiment [8], 6.55 upbm affinity estimate (log intensity, higher = more binding, comparable within an allelic series); in experiment [18] it was 6.49 upbm affinity estimate (log intensity, higher = more binding, comparable within an allelic series). In addition, the binding signal in [21] was 6.48 upbm affinity estimate (log intensity, higher = more binding, comparable within an allelic series); in [26], 6.56 upbm affinity estimate (log intensity, higher = more binding, comparable within an allelic series).

On to AGGCCCGC, for which the binding signal is 6.43 upbm affinity estimate (log intensity, higher = more binding, comparable within an allelic series) in experiment [1]; 8.17 upbm affinity estimate (log intensity, higher = more binding, comparable within an allelic series) in experiment [38]; 6.37 upbm affinity estimate (log intensity, higher = more binding, comparable within an allelic series) in experiment [8]; 8.1 upbm affinity estimate (log intensity, higher = more binding, comparable within an allelic series) in [39]; 6.38 upbm affinity estimate (log intensity, higher = more binding, comparable within an allelic series) in [18]; 6.39 upbm affinity estimate (log intensity, higher = more binding, comparable within an allelic series) in [21]. Also, the binding signal in experiment [26] is 6.43 upbm affinity estimate (log intensity, higher = more binding, comparable within an allelic series); in [40], 8.27 upbm affinity estimate (log intensity, higher = more binding, comparable within an allelic series).

Turning to CGACGCGA, the binding signal was 6.36 upbm affinity estimate (log intensity, higher = more binding, comparable within an allelic series) in experiment [1]; 7.97 upbm affinity estimate (log intensity, higher = more binding, comparable within an allelic series) in experiment [35]; 8.03 upbm affinity estimate (log intensity, higher = more binding, comparable within an allelic series) in experiment [36]; 8.13 upbm affinity estimate (log intensity, higher = more binding, comparable within an allelic series) in [37]; 6.45 upbm affinity estimate (log intensity, higher = more binding, comparable within an allelic series) in [8]; 6.44 upbm affinity estimate (log intensity, higher = more binding, comparable within an allelic series) in experiment [18]. For the same sequence, the binding signal in experiment [21] was 6.38 upbm affinity estimate (log intensity, higher = more binding, comparable within an allelic series); in experiment [26] it was 6.54 upbm affinity estimate (log intensity, higher = more binding, comparable within an allelic series).

Turning to CCAGGACC, the binding signal in [1] is 6.54 upbm affinity estimate (log intensity, higher = more binding, comparable within an allelic series); in experiment [35], 8.04 upbm affinity estimate (log intensity, higher = more binding, comparable within an allelic series); in [36], 7.74 upbm affinity estimate (log intensity, higher = more binding, comparable within an allelic series); in [37] it was 8.14 upbm affinity estimate (log intensity, higher = more binding, comparable within an allelic series); in experiment [8] it was 6.39 upbm affinity estimate (log intensity, higher = more binding, comparable within an allelic series); in experiment [18], 6.57 upbm affinity estimate (log intensity, higher = more binding, comparable within an allelic series). Also, the binding signal is 6.52 upbm affinity estimate (log intensity, higher = more binding, comparable within an allelic series) in [21] and 6.51 upbm affinity estimate (log intensity, higher = more binding, comparable within an allelic series) in [26].

(Values after publication PMC11006913.)
